This note sets out measurements from PubChem BioAssay (NCI).

SMILES strings stand for the structures. The panel holds about 79,000 compounds, 15% with a hit somewhere; the sample as a whole holds those more often. Values without a mark were called inactive. The source made the active and inactive calls. No stated cut-off is given here; in the data, active means growth inhibition above about 70%; inactive means the rest.

Experiment [1] is described as follows: NCI Yeast Anticancer Drug Screen. Data for the rad50 strain (AID 155).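 Further: 0% = growth of vehicle-only cultures of the same strain.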 To be noted: S. cerevisiae rad50 strain growth inhibition; at 50.0 µM; hits give high values. Put shortly: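 Yeast carrying a defined DNA repair defect were exposed to test compounds, and growth was compared with vehicle-treated controls to give percent inhibition.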
Experiment [2] in a line: NCI Yeast Anticancer Drug Screen. Data for the mec2-1 strain (AID 157). As to conditions: S. cerevisiae mec2-1 strain, at 50.0 µM, hits give high values. Put shortly:
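Vehicle-treated cultures served as reference for growth inhibition of compound-exposed mec2-1 yeast.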

The nature of experiment [3]: NCI Yeast Anticancer Drug Screen. Data for the sgs1 mgt1 strain (AID 161).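 Further: 0% = growth of cultures given vehicle only.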 To be noted: S. cerevisiae sgs1 mgt1 strain, at 50.0 µM, hits give high values. Put shortly: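 Read-out: growth inhibition vs vehicle controls. Cells: mutant yeast strain deficient in DNA damage repair.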
Experiment [4] can be described thus: NCI Yeast Anticancer Drug Screen. Data for the cln2 rad14 strain (AID 165).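 Further: 0% = growth equal to vehicle treated cultures.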 As to conditions: S. cerevisiae cln2 rad14 strain, at 50.0 µM, hits give high values. The method in brief: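 Each compound was tested on cln2 rad14 yeast. Inhibition of growth was calculated against vehicle-exposed controls.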
Experiment [5] in a line: NCI Yeast Anticancer Drug Screen. Data for the bub3 strain (AID 167). To be noted: S. cerevisiae bub3 mutant strain, at 50.0 µM, hits give high values. The method in brief:
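Compounds were applied to a genetically altered yeast strain carrying a cell-cycle control defect. Growth inhibition was scored against vehicle-treated controls.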

Experiment [6] can be described thus: NCI Yeast Anticancer Drug Screen. Data for the mlh1 rad18 strain (AID 175). To be noted: S. cerevisiae mlh1 rad18 strain growth inhibition; at 50.0 µM; hits give high values. Put shortly:
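Vehicle-treated cultures served as the reference for growth inhibition in a yeast strain carrying DNA damage repair alterations exposed to each compound.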

`CN(C)c1ccc(/C=C(\C#N)c2cccc(Br)c2)cc1`: the growth inhibition is -2.45% in experiment [1]; -7.3% in experiment [2]; 3.1% in experiment [3]; -11.3% in experiment [4]; 12.1% in experiment [5]; -0.05% in experiment [6].

Turning to `C/C(=N\Nc1ccccc1)c1sc(-c2nc(C)c(/C(C)=N/Nc3ccccc3)s2)nc1C`, the growth inhibition was 24.3% in experiment [1]; -3.2% in experiment [2]; 14.3% in experiment [3]; -29% in experiment [4]; 17.6% in experiment [5]; 25.2% in experiment [6].

In the case of `Cc1c(CCOC=O)c(=O)[nH]c2nncn12`, the growth inhibition in experiment [1] was -15.5%; in experiment [2], -29.6%; in experiment [3], -18.3%; in experiment [4], 16.9%; in experiment [5], -9.65%; in experiment [6], 2.65%.

`c1ccc(C2(c3ccccc3)CC([P+](c3ccccc3)(c3ccccc3)c3ccccc3)N=N2)cc1` (stereo unspecified): the growth inhibition in experiment [1] was 99.3% (active); in experiment [2] it was 99.6% (active); in experiment [3] it was 99.7% (active); in experiment [4], 99.4% (active); in experiment [5] it was 97.5% (active); in experiment [6], 99.5% (active).

Turning to `CC(=O)Nc1ccc(/C=N/Nc2ccccc2)cc1`, the growth inhibition in experiment [1] was 97.9% (active); in experiment [2] it was 98.8% (active); in experiment [3], 98.5% (active); in experiment [4] it was 96.6% (active); in experiment [5], 98.5% (active); in experiment [6], 98.7% (active).

As to `COc1ccc(CCN/C=C(\C)C(=O)c2ccc(F)cc2)cc1OC`, the growth inhibition in experiment [1] was 11.2%; in experiment [2], -4.6%; in experiment [3], -13.6%; in experiment [4], -29.2%; in experiment [5], -13.9%; in experiment [6], -4.5%.

Turning to `COc1ccc(C(=O)c2cc(S(=O)(=O)O)c(OC)cc2O)c(O)c1`, the growth inhibition in experiment [1] is -32.8%; in experiment [2], -35.4%; in experiment [3], -31.2%; in experiment [4], -1.6%; in experiment [5], -13.4%; in experiment [6] it was -21.9%.

Take `CC(=O)Nc1ccc(/C=N/NS(=O)(=O)c2ccc(C)cc2)cc1`: the growth inhibition in experiment [1] was 0.3%; in experiment [2], 34.7%; in experiment [3], 16.9%; in experiment [4] it was -1.85%; in experiment [5], 30.6%; in experiment [6], 17.1%.

As to `COc1cc(OC)c2cnc(Cl)cc2c1`, the growth inhibition in experiment [1] is 15.4%; in experiment [2], -9.1%; in experiment [3], -5.35%; in experiment [4], -41.4%; in experiment [5], -2.85%; in experiment [6], 6.6%.

For the compound `CCCOC(=O)CC(=O)OCC`, the growth inhibition in experiment [1] was 6%; in experiment [2] it was 17.2%; in experiment [3], -4.95%; in experiment [4], -11.8%; in experiment [5] it was -7.15%; in experiment [6], -17.4%.

In the case of `CCCCOC(=O)c1c2nc3c(C(=O)OCCCC)ccc(C)c3oc-2c(C)c(=O)c1NC(C)=O`, the growth inhibition in experiment [1] is 19.4%; in experiment [2] it was 5.1%; in experiment [3], 6.95%; in experiment [4], 4.9%; in experiment [5], -5.3%; in experiment [6], 5.2%.

With `COC(=O)c1ccc(/C2=c3\cc/c([n-]3)=C(\c3ccc(C(=O)OC)cc3)c3ccc([n-]3)/C(c3ccc(C(=O)OC)cc3)=c3/cc/c([n-]3)=C(\c3ccc(C(=O)OC)cc3)c3ccc2[n-]3)cc1.[Mn]`, the growth inhibition in experiment [1] is 14.8%; in experiment [2] it was 23.1%; in experiment [3], 12.5%; in experiment [4], -3.65%; in experiment [5], -4.55%; in experiment [6], 53.7%.

As for `COc1ccc(C(=Cc2cc(OC(C)=O)c3ccccc3c2OC(C)=O)c2ccc(OC)cc2)cc1`, the growth inhibition in experiment [1] is 13.1%; in experiment [2], -8.8%; in experiment [3] it was -8%; in experiment [4], -15.9%; in experiment [5], 3.7%; in experiment [6], -0.5%.

Turning to `Cc1cnc(N)s1`, the growth inhibition is 3.8% in experiment [1]; -23.9% in experiment [2]; -7.8% in experiment [3]; -24.7% in experiment [4]; -11.2% in experiment [5]; 9.45% in experiment [6].

In the case of `CC(C)C1(C(C)C)OCC(CO)O1` (stereo unspecified), the growth inhibition in experiment [1] was 9.55%; in experiment [2] it was -7.75%; in experiment [3] it was -7.85%; in experiment [4], -60.2%; in experiment [5] it was 16.4%; in experiment [6], -9.3%.

Take `Nc1ccccc1SC(CC(=O)c1ccccc1)c1cccc([N+](=O)[O-])c1` (stereo unspecified): the growth inhibition in experiment [1] was -31.1%; in experiment [2], -26.1%; in experiment [3], 0.55%; in experiment [4], -29.6%; in experiment [5], -17.9%; in experiment [6], -13.5%.

Regarding `C1=C(C2=CCCCC2)CCCC1`, the growth inhibition in experiment [1] is -1.35%; in experiment [2], 6%; in experiment [3], -4.35%; in experiment [4], -42.9%; in experiment [5], 4.8%; in experiment [6], 4.15%.

Regarding `COC(CCCl)c1ccc(C)cc1` (stereo unspecified), the growth inhibition in experiment [1] was -9.4%; in experiment [2] it was -66.4%; in experiment [3], -24%; in experiment [4], 3.8%; in experiment [5], -29.9%; in experiment [6], 1.8%.

Consider `COC1(OC)CC2C(=O)N(Cc3ccccc3)C1C(S(=O)(=O)c1ccccc1)C2S(=O)(=O)c1ccccc1` (stereo unspecified), for which the growth inhibition was 27.6% in experiment [1]; 29.5% in experiment [2]; 45.5% in experiment [3]; -31.7% in experiment [4]; 50.2% in experiment [5]; 64.8% in experiment [6].

In the case of `O=C1C(=O)c2ccccc2C(O)=C1CC=C(Cl)Cl`, the growth inhibition is -3.9% in experiment [1]; 5.5% in experiment [2]; -5.6% in experiment [3]; -33.1% in experiment [4]; 29.9% in experiment [5]; -33.6% in experiment [6].

On to `Cc1cc(C)c(C(=O)O)c(C)c1Br`, for which the growth inhibition in experiment [1] was -3%; in experiment [2], -27.4%; in experiment [3] it was -4.85%; in experiment [4] it was -34.6%; in experiment [5], 9.1%; in experiment [6], 4.5%.
